# Test results as given in PubChem BioAssay AID624296 (National Center for Advancing Translational Sciences (NCATS), 2012).
# Among all 350,000 compounds or so, about 9,900 (2.8%) were called active. A call without a number means that no potency is given here. Roughly 15% stayed inconclusive and do not appear here. Calls come from the whole dose curve; as a rule, active = well fitted activation curve with a large enough effect; inconclusive = small, poorly fitted or top-dose-only effect; inactive = no such curve, though single readings can be large or run the other way. This excerpt belongs to a sample that is enriched for actives.
# Assay: A quantitative high throughput screen for small molecules that induce DNA re-replication in MCF 10a normal breast cells. Note: nearly all actives have a fitted effect of over 50% in size.
# Details: MCF 10A DNA re-replication, Hoechst nuclear intensity, 48 h; series mostly up to 46.1 µM
# Potency is the fitted concentration of half-maximal effect.
row,SMILES,Potency
1,Nc1cc2c(cc1Br)-c1ccc(F)cc1C2=O,inactive
2,COC(=O)CSC1=C(C#N)C(c2ccccc2OC)C(C(=O)OC)C(=O)N1 (stereo not given),inactive
3,C=CCSC1=C(C#N)C(c2cc(Br)c(O)c(OC)c2)CC(=O)N1 (stereo not given),inactive
4,COC(=O)C1CC2=C(CC(C)(C)CC2=O)N(c2ccccc2)C1=O (stereo not given),inactive
5,COc1ccccc1C(=O)COC(=O)COc1ccc(C#N)cc1,inactive
6,COC(=O)Cc1ccc(OC(=O)C2CCN(S(=O)(=O)c3ccc(OC)c(OC)c3)CC2)cc1,inactive
7,Cc1ccc(-c2noc(-c3ccccc3C(=O)NCC3CCCO3)n2)cc1 (stereo not given),inactive
8,Cc1nn(Cc2ccccc2)c(C)c1C(=O)N1CCN(CC(=O)Nc2ccccc2Cl)CC1,inactive
9,Cn1nc(-c2ccccc2)c(CO)c1Sc1ccccc1,inactive
10,Cc1nc(N)sc1-c1ccccc1,inactive
11,S=C(Nc1ccccc1)Nc1ccc2ccccc2c1,inactive
12,CC(/C=N/NC(=O)c1cc(-c2ccc3ccccc3c2)n[nH]1)=C\c1ccco1,7.31 µM (active)
13,O=C(COC(=O)c1ccncc1)Nc1ccc2c(c1)OCO2,inactive
14,COc1ccc(CCC(C)N2CCc3ccccc3C2)cc1 (stereo not given),inactive
15,O=c1c2ccccc2nc2n1C1(CCCCC1)Cc1ccccc1-2,18.4 µM (active)
16,CN(C)CCNC(=O)c1ccc(Cl)c2cc3ccccc3nc12,inactive
17,COCCCn1c(-c2cccs2)nc2nc3ccccc3nc21,18.4 µM (active)
18,O=S(=O)(NCCOc1cccc2cccnc12)c1ccc(F)cc1,10.3 µM (active)
19,Cc1ccc(NS(=O)(=O)c2ccc(N/N=C/c3ccccc3OCC(=O)O)c([N+](=O)[O-])c2)c(C)c1,inactive
20,C#CCOCCOCCOCCNc1nc(N2CCN(C(=O)[C@H](CCCN=C(N)N)n3cc(C(N)[C@@H](C)CC)nn3)CC2)nc(N2CCN(C(=O)[C@H](CO)n3cc([C@@H](N)C(C)C)nn3)CC2)n1 (stereo not given in full),inactive

row,SMILES,Potency
1,COc1ccc(C(=O)CSc2nc(C)cc(C)n2)cc1[N+](=O)[O-],inactive
2,O=C(/C=C/c1ccc(Cl)c([N+](=O)[O-])c1)c1cccnc1,5.17 µM (active)
3,O=C(O)/C=C/c1cn(Cc2ccccc2)nc1-c1cccs1,inactive
4,COc1ccc(CCNC(=O)c2ccc(NC(=O)CC3SC(N4CCCCC4)=NC3=O)cc2)cc1OC (stereo not given),inactive
5,CC1CCCCC1NC(=O)NC(=O)COC(=O)C1=NN(c2ccccc2)C(=O)CC1 (stereo not given),inactive
6,CCn1c(SCC(=O)Nc2nccs2)nnc1-c1ccco1,inactive
7,O=C(c1c(F)cccc1Cl)N1CCN(S(=O)(=O)c2ccc3c(c2)OCCCO3)CC1,inactive
8,COc1cc(SC)ccc1C(=O)NNC(=O)C1COc2ccccc2O1 (stereo not given),inactive
9,O=C(O)c1ccccc1/C=N/Nc1ccc(S(=O)(=O)Nc2ccc(Cl)cc2)cc1[N+](=O)[O-],inactive
10,COc1ccc(C(=O)NCc2ccc(C)cc2)cc1S(=O)(=O)N1CCCC1,inactive
11,O=C1COc2ccc(C(=O)COC(=O)c3ccccc3Cl)cc2N1,inactive
12,CC(C)(C)c1ccc(/C=C/C(=O)NC2CCS(=O)(=O)C2)cc1 (stereo not given),0.92 µM (active)
13,O=C1CSc2ccc(C(=O)NCc3ccccn3)cc2N1,inactive
14,CCOC(=O)c1sc(=NC(=O)c2ccc(Br)cc2)n(C)c1C,inactive
15,CN(C)C(=O)CCc1ccc2c3c([nH]c2c1)[C@]1(C)[C@@H](C(=O)N2CCCCC2)C[C@H](CC(=O)NCCC2=CCCCC2)C(=O)N1CC3,inactive
16,O=C(Nc1ccnc(-c2ccncc2)n1)c1cccs1,0.259 µM (active)
17,CC(=O)Nc1ccc(NC(=O)C(NS(=O)(=O)c2ccc3c(c2)OCCO3)C(C)C)cc1 (stereo not given),inactive
18,CCCc1cc(=O)[nH]c(SCC(=O)Nc2ccc(C(=O)Nc3ccccc3OC)cc2)n1,inactive
19,COc1ccc(OC)c(-c2csc(NC(=O)COC(=O)C3CC3)n2)c1,inactive
20,Cc1cccc(-n2ncc(Cl)c(Cl)c2=O)c1,3.26 µM (active)

row,SMILES,Potency
1,CCn1c(=O)cc(OCC(=O)NCCCN2CCN(c3cccc(Cl)c3)CC2)c2ccccc21,inactive
2,CC(=O)C[C@H](O)CC(=O)[C@@H]1OC(=O)[C@@H](C)C/C=C\Cc2ccccc21,inactive
3,Cc1ccc(S(=O)(=O)N/N=C\c2cc3c(cc2[N+](=O)[O-])OCO3)cc1,23.1 µM (active)
4,C=CCOC(=O)C1=C[C@@H](c2ccc3c(c2)OCO3)C[C@@H](OCCCCO)O1,inactive
5,CC(OC(=O)Cc1ccc(F)cc1)C(=O)N1CCc2ccccc21 (stereo not given),inactive
6,COCCN1C(=O)N[C@@H](c2ccccc2)C(C(=O)OC)=C1C,inactive
7,COc1ccccc1S(=O)(=O)NCc1ccc(C(=O)N(C)Cc2ccc(F)cc2)cc1,inactive
8,COc1cccc(NC(=O)CN(C)C(=O)/C=C/c2cc(OC)ccc2OC)c1,inactive
9,CN(CC(=O)NC1CCN(Cc2ccccc2)CC1)S(=O)(=O)c1ccc(Cl)s1,inactive
10,COc1cc(OC)cc(C(=O)NNC(=O)Cc2cccs2)c1,inactive
11,COc1ccc(Cl)cc1C(=O)NNC(=S)NC(=O)/C=C/c1ccco1,inactive
12,Cc1ccccc1-c1cc(C(=O)NCc2cccs2)n(CC2CC(c3cccnc3)=NO2)n1 (stereo not given),inactive
13,C[C@@H]1CN([C@@H](C)CO)C(=O)c2cccc(NS(=O)(=O)c3ccc(F)cc3)c2O[C@H]1CN(C)C(=O)NC1CCCCC1,inactive
14,COc1ccc(C(CNC(=O)c2cccc(S(=O)(=O)Nc3ccc(Br)cc3)c2)N(C)C)cc1 (stereo not given),inactive
15,Cc1cc(C(=O)NC2CC(C)(C)Cc3c2cnn3-c2ccccc2)n[nH]1 (stereo not given),inactive
16,O=C(Nc1ccc(F)cc1)C1CCN(C(=O)c2ccc([N+](=O)[O-])cc2)CC1,inactive
17,COc1ccc(-c2nn(-c3ccccc3)cc2/C=N/Nc2ccccn2)cc1OC,23.1 µM (active)
18,N#Cc1c(-c2ccccc2)c(-c2ccccc2)n[nH]c1=O,2.59 µM (active)
19,Cn1c(SCC(=O)Nc2ccc(N3CCOCC3)cc2)nnc1C(F)(F)F,inactive
20,O=C(N=C1SC2CS(=O)(=O)CC2N1c1ccccc1)c1ccccc1 (stereo not given),inactive
